Test results as given in PubChem BioAssay AID1159580 (chemical genetic matrix, 2015).
Among all 5,500 compounds or so, about 2,000 (36%) were called active. Inconclusive results (about 18%) are left out. No stated cut-off is given here; in the data, active means normalized growth mostly below about 0.91 (no sharp cut-off); inconclusive means no clear call, values can overlap the other calls; inactive means mostly above about 0.92. This is one part of the list.

Assay: chemical genetic growth profiling, strain panel (AID 1159580);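 further: tested at 20 µM; growth read once vehicle control cultures reached saturation at 30 °C; 1 = growth at the plate median or of vehicle wells; lower values mean less growth of the strain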
Details: growth OD

Measured: normalized growth

C=CCc1cc(OC)c2c(c1OC)OCO2
inactive: S. cerevisiae deletion strains, locus YJR075W, strain HOC1, hits give low values 0.928 | S. cerevisiae deletion strains, locus YKL009W, strain mrt4, hits give low values 0.953 | S. cerevisiae deletion strains, locus YKL085W, strain MDH1 (second series), hits give low values 0.939 | S. cerevisiae deletion strains, locus YKL085W, strain MDH1, hits give low values 0.939 | S. cerevisiae deletion strains, locus YKL160W, strain elf1, hits give low values 0.915 | S. cerevisiae deletion strains, locus YKL190W, strain CNB1, hits give low values 0.964 | S. cerevisiae deletion strains, locus YKR001C, strain vps1, hits give low values 0.953 | S. cerevisiae deletion strains, locus YLL001W, strain dnm1, hits give low values 0.96 | S. cerevisiae deletion strains, locus YLL041C, strain sdh2, hits give low values 0.947 | S. cerevisiae deletion strains, locus YLR027C, strain aat2, hits give low values 0.941 | S. cerevisiae deletion strains, locus YLR039C, strain RIC1, hits give low values 1.03 | S. cerevisiae deletion strains, locus YLR058C, strain SHM2, hits give low values 0.976 | S. cerevisiae deletion strains, locus YLR113W, strain HOG1, hits give low values 0.957 | S. cerevisiae deletion strains, locus YLR221C, strain rsa3, hits give low values 0.948 | S. cerevisiae deletion strains, locus YLR258W, strain gsy2, hits give low values 0.941 | S. cerevisiae deletion strains, locus YLR262C, strain YPT6 (second series), hits give low values 0.903 | S. cerevisiae deletion strains, locus YLR262C, strain YPT6, hits give low values 1.06 | S. cerevisiae deletion strains, locus YLR268W, strain sec22, hits give low values 1.01 | S. cerevisiae deletion strains, locus YLR330W, strain CHS5, hits give low values 0.967 | S. cerevisiae deletion strains, locus YLR342W, strain FKS1 (second series), hits give low values 0.953 | S. cerevisiae deletion strains, locus YLR342W, strain FKS1, hits give low values 0.932 | S. cerevisiae deletion strains, locus YLR357W, strain rsc2, hits give low values 1.07 | S. cerevisiae deletion strains, locus YLR370C, strain arc18, hits give low values 0.924 | S. cerevisiae deletion strains, locus YLR371W, strain rom2, hits give low values 0.943 | S. cerevisiae deletion strains, locus YLR384C, strain iki3, hits give low values 0.935 | S. cerevisiae deletion strains, locus YLR418C, strain cdc73, hits give low values 0.938 | S. cerevisiae deletion strains, locus YML016C, strain PPZ1, hits give low values 0.988 | S. cerevisiae deletion strains, locus YML032C, strain rad52, hits give low values 0.987 | S. cerevisiae deletion strains, locus YML120C, strain ndi1, hits give low values 0.969 | S. cerevisiae deletion strains, locus YMR058W, strain fet3, hits give low values 0.951 | S. cerevisiae deletion strains, locus YMR078C, strain ctf18, hits give low values 0.943 | S. cerevisiae deletion strains, locus YMR125W, strain sto1, hits give low values 0.896 | S. cerevisiae deletion strains, locus YMR223W, strain ubp8, hits give low values 0.935 | S. cerevisiae deletion strains, locus YMR231W, strain pep5, hits give low values 1 | S. cerevisiae deletion strains, locus YMR263W, strain SAP30, hits give low values 0.94 | S. cerevisiae deletion strains, locus YMR307W, strain GAS1, hits give low values 0.987 | S. cerevisiae deletion strains, locus YNL067W, strain RPL9B, hits give low values 0.921 | S. cerevisiae deletion strains, locus YNL128W, strain TEP1, hits give low values 0.971 | S. cerevisiae deletion strains, locus YNL153C, strain GIM3, hits give low values 0.97 | S. cerevisiae deletion strains, locus YNL183C, strain NPR1, hits give low values 0.916 | S. cerevisiae deletion strains, locus YNL209W, strain ssb2, hits give low values 0.962 | S. cerevisiae deletion strains, locus YNL248C, strain rpa49, hits give low values 0.969 | S. cerevisiae deletion strains, locus YNL250W, strain rad50, hits give low values 0.967 | S. cerevisiae deletion strains, locus YNL271C, strain bni1, hits give low values 0.929 | S. cerevisiae deletion strains, locus YNL298W, strain CLA4, hits give low values 0.96 | S. cerevisiae deletion strains, locus YNL322C, strain KRE1 (second series), hits give low values 0.933 | S. cerevisiae deletion strains, locus YNL322C, strain KRE1, hits give low values 0.961 | S. cerevisiae deletion strains, locus YNR049C, strain mso1, hits give low values 0.942 | S. cerevisiae deletion strains, locus YNR052C, strain pop2, hits give low values 0.984 | S. cerevisiae deletion strains, locus YOL006C, strain TOP1, hits give low values 0.589 | S. cerevisiae deletion strains, locus YOL012C, strain htz1 1.06 | S. cerevisiae deletion strains, locus YOL147C, strain pex11, hits give low values 0.943 | S. cerevisiae deletion strains, locus YOR001W, strain rrp6, hits give low values 0.949 | S. cerevisiae deletion strains, locus YOR061W, strain CKA2, hits give low values 0.981 | S. cerevisiae deletion strains, locus YOR069W, strain VPS5, hits give low values 0.99 | S. cerevisiae deletion strains, locus YOR070C, strain gyp1, hits give low values 0.982 | S. cerevisiae deletion strains, locus YOR080W, strain dia2, hits give low values 0.991 | S. cerevisiae deletion strains, locus YOR083W, strain WHI5, hits give low values 0.951 | S. cerevisiae deletion strains, locus YOR106W, strain vam3, hits give low values 0.956 | S. cerevisiae deletion strains, locus YOR136W, strain idh2, hits give low values 0.974 | S. cerevisiae deletion strains, locus YOR144C, strain elg1, hits give low values 0.952 | S. cerevisiae deletion strains, locus YOR231W, strain MKK1, hits give low values 0.999 | S. cerevisiae deletion strains, locus YOR265W, strain rbl2, hits give low values 0.967 | S. cerevisiae deletion strains, locus YOR270C, strain vph1, hits give low values 0.841 | S. cerevisiae deletion strains, locus YOR290C, strain snf2, hits give low values 0.926 | S. cerevisiae deletion strains, locus YOR316C, strain cot1, hits give low values 0.929 | S. cerevisiae deletion strains, locus YPL051W, strain arl3, hits give low values 0.998 | S. cerevisiae deletion strains, locus YPL055C, strain LGE1, hits give low values 0.908 | S. cerevisiae deletion strains, locus YPL078C, strain atp4, hits give low values 0.906 | S. cerevisiae deletion strains, locus YPL106C, strain sse1, hits give low values 0.987 | S. cerevisiae deletion strains, locus YPL241C, strain CIN2, hits give low values 0.967 | S. cerevisiae deletion strains, locus YPL256C, strain CLN2, hits give low values 0.977 | S. cerevisiae deletion strains, locus YPR141C, strain kar3, hits give low values 0.94 | S. cerevisiae deletion strains, locus YPR163C, strain tif3, hits give low values 0.968 | S. cerevisiae deletion strains, locus YPR167C, strain met16, hits give low values 0.939 | S. cerevisiae deletion strains, strain wtn01, hits give low values 0.933 | S. cerevisiae strains, strain wild type, hits give low values 0.999
active: S. cerevisiae deletion strains, locus YKL068W, hits give low values 0.94 | S. cerevisiae deletion strains, locus YKR026C, strain gcn3, hits give low values 0.909 | S. cerevisiae deletion strains, locus YKR091W, strain srl3, hits give low values 0.922 | S. cerevisiae deletion strains, locus YLL026W, hits give low values 0.923 | S. cerevisiae deletion strains, locus YLR102C, strain apc9, hits give low values 0.923 | S. cerevisiae deletion strains, locus YLR320W, strain mms22, hits give low values 0.666 | S. cerevisiae deletion strains, locus YML124C, strain tub3, hits give low values 0.931 | S. cerevisiae deletion strains, locus YMR129W, hits give low values 0.921 | S. cerevisiae deletion strains, locus YMR205C, strain PFK2, hits give low values 0.83 | S. cerevisiae deletion strains, locus YNL071W, strain lat1, hits give low values 0.737 | S. cerevisiae deletion strains, locus YNL233W, strain BNI4, hits give low values 0.835 | S. cerevisiae deletion strains, locus YNL307C, strain MCK1, hits give low values 0.862 | S. cerevisiae deletion strains, locus YOR184W, strain ser1, hits give low values 0.872 | S. cerevisiae deletion strains, locus YPL240C, strain hsp82, hits give low values 0.927 | S. cerevisiae deletion strains, locus YPR119W, strain clb2, hits give low values 0.926
